Source: PubChem BioAssay
TROY signal inh: TROY signaling inhibition | AID 1347056 | Q293 LMP1-TROYcd NF-kB luciferase reporter, 4 h | actives 0.98% (n = 360,000) | inhibition, % at 10 µM;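 active means compounds whose plate-normalised and pattern-corrected inhibition of the luciferase reporter signal at the single screening dose is 50% or more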
TWEAK Fn14 block: inhibitors of TWEAK-Fn14 interaction signaling | TWEAK-stimulated Fn14 reporter cells, luciferase luminescence, 8 h | inhibition, % at 10 µM | actives 2% (n = 360,000) | AID 1159606; in the data active means inhibition above about 50%
KKLEB tox: CF airway cell cytotoxicity counter-screen; activity change (cytotoxicity), % at 5 µM; actives 0.36% (n = 360,000); KKLEB CF airway cells viability, ATPlite luminescence, overnight; stronger effect = lower value; cells stimulated with P. aeruginosa culture filtrate;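 active means corrected activity change at or below -50% at 5 µM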
CF NFkB block: cystic fibrosis NF-kB activation inhibition | inhibition, % at 5 µM | actives 0.86% (n = 360,000) | KKLEB NF-kB-GFP reporter, PAF-induced, GFP fluorescence overnight;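 active means at least 50% inhibition at 5 µM, scaled per plate between neutral and stimulator controls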;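 further: PAF is a Pseudomonas aeruginosa culture filtrate used as stimulus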
Peg3 prom inh: reduces Peg3 promoter-driven luciferase expression in HeLa; HeLa PEG-Prom luciferase reporter, luminescence, overnight; inhibition, % at 20 µM; actives 1.7% (n = 360,000);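 active means inhibition of at least 50% at 20 µM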
HIF-2a block: inhibitors of HIF-2a; 786-0 RCC cells HIF-2a reporter, luciferase luminescence, overnight; actives 0.72% (n = 360,000); AID 624352; inhibition, % at 18.8 µM;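 active means inhibition of the luminescence signal of 40% or more relative to plate controls, in a single-dose primary screen at 18.75 µM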
Mdm2 MdmX conf: confirmation of inhibitors of human Mdm2/MdmX interaction, set 2. inhibition, % at 8 µM. AID 504601. shares compounds with HIF-2a block. SaOS-2 split-luciferase Mdm2/MdmX complementation, luminescence. actives 99% (n = 740);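 active means mean inhibition of the luminescence signal across two replicates at or above 26 percent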
Target sequence (O15151 whole entry, looked up): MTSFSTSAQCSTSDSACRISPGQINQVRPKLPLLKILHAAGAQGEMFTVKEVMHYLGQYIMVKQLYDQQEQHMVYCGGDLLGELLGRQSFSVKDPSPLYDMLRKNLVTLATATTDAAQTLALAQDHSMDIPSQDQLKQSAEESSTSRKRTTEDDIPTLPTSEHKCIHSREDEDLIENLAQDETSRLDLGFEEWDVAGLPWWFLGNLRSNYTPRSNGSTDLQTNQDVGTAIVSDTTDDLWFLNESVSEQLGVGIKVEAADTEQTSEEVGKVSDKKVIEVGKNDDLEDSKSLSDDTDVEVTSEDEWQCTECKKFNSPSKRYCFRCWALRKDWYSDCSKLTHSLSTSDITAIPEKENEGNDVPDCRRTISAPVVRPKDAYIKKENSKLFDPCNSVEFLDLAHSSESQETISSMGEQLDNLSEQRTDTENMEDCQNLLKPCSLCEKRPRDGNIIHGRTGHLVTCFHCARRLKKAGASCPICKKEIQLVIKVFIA
Target sequence (Q00987 whole entry, looked up): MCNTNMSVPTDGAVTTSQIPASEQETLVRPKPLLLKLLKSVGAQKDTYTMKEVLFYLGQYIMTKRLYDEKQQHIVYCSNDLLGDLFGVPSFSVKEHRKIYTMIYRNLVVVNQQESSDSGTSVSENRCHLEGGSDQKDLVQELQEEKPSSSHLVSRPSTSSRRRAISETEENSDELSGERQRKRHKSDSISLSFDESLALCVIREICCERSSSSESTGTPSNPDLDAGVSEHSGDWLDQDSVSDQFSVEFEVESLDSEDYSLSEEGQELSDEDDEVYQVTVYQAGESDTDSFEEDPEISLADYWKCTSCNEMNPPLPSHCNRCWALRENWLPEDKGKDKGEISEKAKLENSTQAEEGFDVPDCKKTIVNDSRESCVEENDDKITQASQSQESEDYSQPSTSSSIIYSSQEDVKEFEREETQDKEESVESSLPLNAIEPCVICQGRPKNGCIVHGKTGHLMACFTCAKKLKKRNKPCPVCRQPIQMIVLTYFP
HIF-2a conf: HIF-2a inhibition, single concentration confirmation. shares compounds with HIF-2a block. 786-0 RCC cells, HIF-2a luciferase reporter luminescence, overnight. inhibition, % at 18.8 µM. actives 56% (n = 1,800);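 active means mean inhibition across four replicates of at least 40 percent at the single tested concentration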
HIF-1a counter: counter-screen for HIF-2a inhibitors: HIF-1a inhibition in MiaPaCa-2 cells; shares compounds with HIF-2a block; inhibition, % at 18.8 µM; MiaPaCa-2 HIF-1a luciferase reporter, desferoxamine, overnight; actives 72% (n = 1,800);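 active means mean inhibition of the reporter signal across four replicates at the single tested dose of 50% or more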
A number is an active result. A selection: hits, their analogues and other compounds. The true share with any hit is near 4%.

`CC(C)c1ccc(NC(=O)Nc2nc(C(N)C3CCCCC3)cs2)cc1` (centres undefined) gave TROY signal inh inactive, TWEAK Fn14 block inactive, KKLEB tox inactive, CF NFkB block inactive, Peg3 prom inh 94.8, HIF-2a block 49.6, HIF-2a conf inactive and HIF-1a counter 105.8.
`O=c1[nH]c(=S)[nH]c2c1C(c1ccc(F)cc1)OC(C1CCCCC1)C2` (centres undefined) gave TROY signal inh inactive, TWEAK Fn14 block inactive, KKLEB tox inactive, CF NFkB block inactive, Peg3 prom inh inactive and HIF-2a block inactive.
For Cc1cccc(Cn2ncc(Cl)c(Cl)c2=O)c1 the results were TROY signal inh inactive, TWEAK Fn14 block inactive, KKLEB tox inactive, CF NFkB block inactive, Peg3 prom inh inactive, HIF-2a block inactive and Mdm2 MdmX conf 102.7.
`CCN1C[C@@H]2[C@@H]3C(=O)N(C)C(=O)[C@@H]3[C@](Cc3ccccc3)(C1=O)N2C(=O)c1ccc(Br)cc1` gave TROY signal inh inactive, TWEAK Fn14 block inactive, KKLEB tox inactive, CF NFkB block inactive, Peg3 prom inh inactive and HIF-2a block inactive.
For N#Cc1ccc(-c2nc3ccc(Br)cn3c2Cc2ccccc2)cc1 the results were TROY signal inh inactive, TWEAK Fn14 block inactive, KKLEB tox inactive, CF NFkB block inactive, Peg3 prom inh inactive and HIF-2a block inactive.
For CCOC(=O)[C@]12CCCC=C1N(Cc1ccccc1)C(=O)[C@H](CC(=O)NCCc1ccccc1OC)C2 the results were HIF-2a block inactive.
`CC(C)C[C@@H](CN1CCC[C@H]1CN1C(=O)C(=O)NC[C@@H]1Cc1ccccc1)N1C[C@H](Cc2ccc(O)cc2)N(CC2CCCCC2)C(=O)C1=O` gave TROY signal inh inactive, TWEAK Fn14 block inactive and HIF-2a block inactive.
Cn1c(/C=C/c2ccc(Br)cc2)c([N+](=O)[O-])c(=O)n(C)c1=O was read as TROY signal inh inactive, TWEAK Fn14 block 63, KKLEB tox inactive, CF NFkB block inactive, Peg3 prom inh 62, HIF-2a block 92, HIF-2a conf 55 and HIF-1a counter 96.
For COc1ccc(C(C)=O)cc1CSc1nnc(-c2ccc(Cl)cc2)n1-c1ccccc1 the results were TROY signal inh inactive, TWEAK Fn14 block inactive, KKLEB tox inactive, CF NFkB block inactive, Peg3 prom inh inactive, HIF-2a block 41.2, HIF-2a conf inactive and HIF-1a counter inactive.
For CCCNC(=O)C1(C)CCCN(Cc2ccc(Oc3ccccc3)cc2)C1 (centres undefined) the results were TROY signal inh inactive, TWEAK Fn14 block inactive, KKLEB tox inactive, CF NFkB block inactive, Peg3 prom inh inactive and HIF-2a block inactive.
`S=c1[nH]nc(-c2ccccc2)n1/N=C/c1ccc(-c2ccccc2Cl)o1` gave TROY signal inh inactive, TWEAK Fn14 block inactive, KKLEB tox inactive, CF NFkB block inactive, Peg3 prom inh inactive, HIF-2a block inactive and Mdm2 MdmX conf 100.2.
For Cc1nnc(NC(=O)CS(=O)(=O)Cc2ccccc2)s1 the results were TROY signal inh inactive, TWEAK Fn14 block inactive, KKLEB tox inactive, CF NFkB block inactive, Peg3 prom inh inactive and HIF-2a block inactive.
Screening Cc1ccc2sc(N(CCCN(C)C)C(=O)CCS(=O)(=O)c3ccccc3)nc2c1C returned TROY signal inh inactive, TWEAK Fn14 block 63, KKLEB tox -81, CF NFkB block 92, Peg3 prom inh 108, HIF-2a block 88, HIF-2a conf inactive and HIF-1a counter 77.
Screening Cc1ccccc1CS(=O)(=O)c1ncc(Cl)c(C(=O)Nc2ccc(F)cc2)n1 returned TROY signal inh 78, TWEAK Fn14 block 82, KKLEB tox -99, CF NFkB block 89, Peg3 prom inh 108, HIF-2a block 93, Mdm2 MdmX conf 103, HIF-2a conf 74 and HIF-1a counter 51.
